Inconclusive results are not listed. Values without a mark were called inactive. Active and inactive are the calls of the source. The call rests on the fitted dose curve; in most records, active means well fitted inhibition curve with a large enough effect; inconclusive means small, poorly fitted or top-dose-only effect; inactive means no such curve, though single readings can be large or run the other way.
Target: Tumor susceptibility gene 101 protein (Homo sapiens) (UniProt Q99816)
Assay: qHTS Assay for Iinhibitors of HIV-1 Budding by Blocking the Interaction of PTAP/TSG101: Hit Validation (AID 651600); further: nearly all actives have a fitted effect of over 70% in size
Conditions: PTAP peptide/TSG101 UEV interaction, biochemical assay; series mostly up to 57.5 µM; activity change, negative = inhibition: at the top concentration
How it was run: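 Tsg101 binding domain 10 uM + FITC-PTAP peptide 50 nM (final), 10 mM HEPES pH 7.5/0.15 M NaCl/0.01% Tween 20/3 mM EDTA/0.1 mM TCEP; 20 min RT; FP read, FITC filters.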
On the % scale 0 is the no-effect control and ±100 the full control effect; potency means the concentration at half of the fitted maximal effect.

Sequence of Tumor susceptibility gene 101 protein (Homo sapiens) (Q99816 whole entry, looked up): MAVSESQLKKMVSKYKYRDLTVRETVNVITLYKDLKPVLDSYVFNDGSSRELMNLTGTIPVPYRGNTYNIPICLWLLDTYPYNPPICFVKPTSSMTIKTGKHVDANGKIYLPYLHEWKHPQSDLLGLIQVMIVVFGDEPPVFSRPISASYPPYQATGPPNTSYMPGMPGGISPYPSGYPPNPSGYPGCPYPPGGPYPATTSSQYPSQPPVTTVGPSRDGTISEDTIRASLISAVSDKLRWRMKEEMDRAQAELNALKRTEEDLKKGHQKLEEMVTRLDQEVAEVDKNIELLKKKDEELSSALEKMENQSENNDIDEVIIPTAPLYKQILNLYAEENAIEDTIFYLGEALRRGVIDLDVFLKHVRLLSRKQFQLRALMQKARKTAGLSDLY

Row | Compound | activity change, negative = inhibition | Potency
1 | COC(=O)CNc1c(-c2ccccc2)nc2ccc(Br)cn12 | -14.8% | 
2 | O=C1/C(=N\S(=O)(=O)c2cccs2)C([n+]2cccc(Cc3ccccc3)c2)=C([O-])c2ccccc21 |  | 16.3 µM (active)
3 | COc1cc(C2C=C(c3cccs3)Nc3ncnn32)cc(OC)c1OC (stereo not given) | -9.22% | 
4 | COc1cc(OC)c(N(C)C(=O)c2sc3nc4n(c(=O)c3c2C)CCCC4)cc1Cl | -8.9% | 
5 | CN1C(=O)NC(c2ccccc2[N+](=O)[O-])C2=C1CCCC2=O (stereo not given) |  | 16.3 µM (active)
6 | CCCCCOc1ccc(/C=c2\sc3nc(=O)c(-c4ccccc4)nn3c2=O)cc1OC | -11.2% | 
7 | CC(=O)n1c(C=Nc2ccc(Cl)cc2)c(O)c2ccccc21 |  | 16.3 µM (active)
8 | CCCCCCn1c(=O)[nH]c2nc3cc(N)ccc3nc2c1=O |  | 14.6 µM (active)
9 | O=c1[nH]c2c(s1)C=Nc1ccccc1N2 |  | 9.19 µM (active)
10 | CC(C)(C)C(=O)c1sc2nc(-c3cccs3)cc(C(F)(F)F)c2c1N | 11.5% | 
11 | CCN(CC)C(=O)CSc1nnc2nnc3cc(OC)ccc3n12 |  | 29.1 µM (active)
12 | O=C(/C=C/c1ccc(Cl)cc1Cl)c1nc2ccccc2[nH]1 |  | 20.6 µM (active)
13 | Cc1ccccc1-n1c(SCc2c(C)noc2C)nnc1-c1cccnc1 | -25.5% | 
14 | O=C(NCc1ccco1)c1cccc2c1C(=O)c1ccc(N3CCC(Cc4ccccc4)CC3)cc1S2(=O)=O | -18.3% | 
15 | COc1ccc(NC(=O)c2cccc(-c3ccc(O)cc3)c2)cn1 |  | 20.6 µM (active)
16 | S=C(Nc1ccc(N2CCOCC2)cc1)Nc1ccc2nc(-c3ccco3)c(-c3ccco3)nc2c1 |  | 32.6 µM (active)
17 | CSCC(C)N1CCC(n2nccc2NC(=O)CCCc2ccccc2)CC1 (stereo not given) |  | 13 µM (active)
18 | CCCCCCCCOc1ccc(C2OC34CCCCC3C(C#N)(C#N)C2(C#N)C(=N)O4)cc1 (stereo not given) | -14.4% | 
19 | CCc1c(C)sc(NC(=O)c2ccccc2[N+](=O)[O-])c1C(N)=O | 7.8% | 
20 | C=CCOc1ccc(C2OC34CCCCC3C(C#N)(C#N)C2(C#N)C(=N)O4)cc1 (stereo not given) |  | 25.9 µM (active)

Row | Compound | activity change, negative = inhibition | Potency
21 | COc1ccc2c(C=Nc3c(C)n(C)n(-c4ccccc4)c3=O)c(O)n(Cc3ccco3)c(=O)c2c1 |  | 29.1 µM (active)
22 | c1ccc2[nH]c3cc4ncnc4cc3nc2c1 |  | 6.51 µM (active)
23 | O=C1Nc2ccc(Cl)cc2C12Nc1ccccc1-c1nnc(SCc3ccccc3F)nc1O2 (stereo not given) | -15.6% | 
24 | C=C1CCN(c2ccc(C(=O)O)cc2[N+](=O)[O-])CC1 | 2.72% | 
25 | CCOC(=O)Cn1c(=NC(=O)c2ccc([N+](=O)[O-])s2)sc2ccccc21 | 0.859% | 
26 | CCCN1C(=O)/C(=C/C=C2\N(CC)c3ccccc3C2(C)C)SC1=S |  | 29.1 µM (active)
27 | Cc1c(C(=O)NCc2ccccc2)sc2nc3n(c(=O)c12)CCCCC3 | -1.87% | 
28 | Cc1c(C(=O)N(C)c2cccc(C(F)(F)F)c2)sc2nc3n(c(=O)c12)CCCCC3 | -0.14% | 
29 | O=C(NCc1cc(C(F)(F)F)ccc1Cl)c1cccc2c1C(=O)c1ccc(N3CCC(Cc4ccccc4)CC3)cc1S2(=O)=O |  | 13 µM (active)
30 | O=[N+]([O-])c1cc(Cl)c2cccnc2c1O | -1.11% | 
31 | COc1ccc(C2C(C(=O)c3cccs3)=C(O)C(=O)N2c2nncs2)cc1 (stereo not given) |  | 20.6 µM (active)
32 | O=c1cc2oc3cc(O)c(O)cc3c(-c3ccccc3O)c-2cc1O |  | 13 µM (active)
33 | Clc1ccc(-c2nnc3sc(-c4ccc(Br)o4)nn23)cc1 |  | 4.61 µM (active)
34 | O=C1NC(c2ccco2)Nc2sc3c(c21)CCN(Cc1ccccc1)C3 (stereo not given) | 10.5% | 
35 | CCN1CCN(Cc2ccc(NC(=O)Nc3ccccc3OC)cc2)CC1 | 1.71% | 
36 | Cn1cc(/C=C2\SC(=S)N(NC(=O)c3ccccc3)C2=O)c2ccccc21 | 11.4% | 
37 | CCOC(=O)c1c(C)oc2c1c(CN1CCN(C(=O)OCC)CC1)c(O)c1ccccc12 | -5.85% | 
38 | Nc1c(C(=O)c2cccs2)sc2nsc(SCCN3CCCCC3)c12 |  | 14.6 µM (active)
39 | CC1C2C(c3ccccc3)N(C)C(=O)N(C)C2N(C)C(=O)N1C (stereo not given) | -7% | 
40 | S=C(NCc1ccccc1)Nc1cccc(Cl)c1 | -1.4% | 

— PubChem BioAssay (NCATS)
